In ChEMBL document CHEMBL3433997, “St. Jude Leishmania screening dataset” (2016) one finds inhibition data, which are given here for 34 compounds.

Structures are written as SMILES.

Holding throughout (type): functional
In experiment [1] the target is Solute carrier family 2, facilitated glucose transporter member 1 (Homo sapiens) (UniProt P11166). As to the kind of experiment: ST_JUDE_LEISH: Cytotoxicity at 2uM final concentration against transgenic Leishmania Mexicana promastigotes LmGLUT1 that are glucose transport deficient and complemented with the human glucose transporter GLUT1. Activity is measured by DNA content using SYBR green in vitro.

Experiment [2] concerns the target Hexose transporter 1 (Plasmodium falciparum) (UniProt O97467). Kind of experiment: ST_JUDE_LEISH: Cytotoxicity at 2uM final concentration against transgenic Leishmania Mexicana promastigotes LmPfHT that are glucose transport deficient and complemented with the Plasmodium falciparum hexose transporter. Activity is measured by DNA content using SYBR green in vitro.

Experiment [3] addresses Glucose transporter (Leishmania mexicana) (UniProt O61059). As to the kind of experiment: ST_JUDE_LEISH: Cytotoxicity at 2uM final concentration against transgenic Leishmania Mexicana promastigotes LmGT2 that are glucose transport deficient and complemented with the L. Mexicana glucose transporter 2. Activity is measured by DNA content using SYBR green in vitro.

Chain of Solute carrier family 2, facilitated glucose transporter member 1 (Homo sapiens) (P11166 whole entry): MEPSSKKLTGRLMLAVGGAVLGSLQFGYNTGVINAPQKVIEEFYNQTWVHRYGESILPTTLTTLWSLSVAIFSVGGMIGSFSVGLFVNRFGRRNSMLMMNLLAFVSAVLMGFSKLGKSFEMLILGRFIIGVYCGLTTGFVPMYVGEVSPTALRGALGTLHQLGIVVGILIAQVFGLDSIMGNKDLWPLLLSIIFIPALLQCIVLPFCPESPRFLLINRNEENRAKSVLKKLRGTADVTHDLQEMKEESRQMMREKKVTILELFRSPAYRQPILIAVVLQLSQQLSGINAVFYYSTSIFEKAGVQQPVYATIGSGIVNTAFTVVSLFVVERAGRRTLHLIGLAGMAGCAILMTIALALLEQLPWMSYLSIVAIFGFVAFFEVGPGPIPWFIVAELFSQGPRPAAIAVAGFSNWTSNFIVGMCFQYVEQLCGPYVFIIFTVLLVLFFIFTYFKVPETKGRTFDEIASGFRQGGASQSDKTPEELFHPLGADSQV

Take `O=C(Nc1ccc(Cl)cc1C(=O)Nc1cccc(F)c1)c1ccc([N+](=O)[O-])cc1`: the results for the inhibition in experiment [1], in experiment [2] and in experiment [3] were 0.5%, 0.92% and 1.58%, respectively.
The corresponding values for `Cc1cc(NC2CCCC2)nc(Nc2ccccc2C)n1` are 12.6%, 7.5% and 4.09%.
`CCOc1ccc(-c2noc(-c3c[nH]c4ccccc4c3=O)n2)cc1`: the inhibition is 1.69% in experiment [1], -0.34% in experiment [2] and 2.82% in experiment [3].
The corresponding values for `CC1(C)N=C(N)N=C(N)C1c1ccc(Cl)cc1` (configuration not stated) are 4.19%, 5.72% and 3.51%.
On to `CO/C(=C\C=C\c1cc2cc(Cl)c(Cl)cc2[nH]1)C(=O)NC1CCN(CCNc2ccccc2)CC1`, for which the inhibition in experiment [1] is -1.91%; in experiment [2], -1.2%; in experiment [3], 0.08%.
For `CC(C)(C(=O)Nc1ccc(C2CCC(NCC3CC3)CC2)c(Cl)c1)c1cccc(OC(F)F)c1` (configuration not stated) the same measures were 9.94%, 8.75% and 9.65%.
In the case of `COCCNCc1ncsc1-c1ccc2c(Nc3cc(O)ccc3C)ccnc2c1`, the inhibition turned out to be 1.05% in experiment [1], 0.61% in experiment [2] and 1% in experiment [3].
With `CCOc1cc(C(=O)Nc2ccc3nc(N(CC)CC)cc(C)c3c2)cc(OCC)c1OCC`, the inhibition was -0.12% in experiment [1], -0.88% in experiment [2] and -3.87% in experiment [3].
Regarding `COc1cc2ccccc2c(CNCCCCCCNCc2c(OC)c(OC)cc3ccccc23)c1OC`, the figures for the inhibition in experiment [1], in experiment [2] and in experiment [3] were 4.39%, 3.44% and 1.23%, respectively.
In the case of `COc1cc(Cc2cnc(N)nc2N)cc(OCCCN2C(=O)c3ccccc3C2=O)c1OC`, the inhibition worked out at 4.68% in experiment [1], 5.99% in experiment [2] and 6.69% in experiment [3].
As for `CCN1CCN(Cc2c(O)ccc3c(=O)c(Oc4cc(C)cc(C)c4)c(C(F)(F)F)oc23)CC1`, the inhibition stood at 75.7% in experiment [1], 73.3% in experiment [2] and 54.5% in experiment [3].
In the case of `Cc1nccn1Cc1cc(C(C)(C)C)c(O)c(C(C)(C)C)c1`, the inhibition amounted to 3.44% in experiment [1], 2.22% in experiment [2] and 3.5% in experiment [3].
On to `COc1cc(NC(=O)/C=C/c2cccc3cc[nH]c23)ccc1OCCN(C(C)C)C(C)C`, for which the inhibition is 2.46% in experiment [1], 1.55% in experiment [2] and -2.66% in experiment [3].
For `O=C(/C=C/c1ccc(Cl)c(Cl)c1)NCCCCCN1CCC(n2c(=O)[nH]c3ccccc32)CC1`, the inhibition amounted to 8.14% in experiment [1], 7.32% in experiment [2] and 7.73% in experiment [3].
As for `CCCCc1nc2nc(N)nc(N)c2cc1CCC`, the inhibition in experiment [1] is 1.72%; in experiment [2], 6.46%; in experiment [3] it was 1.5%.
Regarding `CCn1cnc2c(Nc3cccc([N+](=O)[O-])c3)nc(N3CCC(N4CCCCC4)CC3)nc21`, the inhibition is 0.93% in experiment [1], 3.03% in experiment [2] and -0.24% in experiment [3].
Consider `CCNc1cc(C)nc(Nc2ccc(NC(=O)C3CCCC3)cc2)n1`, for which the inhibition came out at 8.61% in experiment [1], 6.7% in experiment [2] and 3.57% in experiment [3].
Consider `COc1ccc(NC(=O)[C@H](Cc2ccccc2)Nc2cc(C)nc(NCCOc3ccccc3)n2)cc1`, for which the inhibition in experiment [1] turned out to be 4.06%; in experiment [2], 2.78%; in experiment [3] it was 2.55%.
As to `CNCCNc1nccc(N2CCc3ncnc(Nc4ccc(OCc5cccc(F)c5)c(Cl)c4)c3C2)n1`, the inhibition in experiment [1] turned out to be 3.85%; in experiment [2], 5%; in experiment [3], 2.3%.
The corresponding values for `Cc1ccccc1CNc1noc(-c2c(F)cccc2Cl)n1` are 4.28%, 5.55% and 5.34%.
For `O=C(/C=C/c1ccccc1Cl)Nc1ccc(Br)c(OCCN2CCCCC2)c1`, the inhibition in experiment [1] was 2.43%; in experiment [2], 2.16%; in experiment [3], -0.1%.
Consider `Cc1nc2ccccc2c(=O)n1NCc1ccc(Cl)c(Cl)c1`, for which the inhibition in experiment [1] is -1.5%; in experiment [2], -1.58%; in experiment [3], 0.11%.
`CS(=O)(=O)Cc1ccc(Nc2nccc(-c3c(-c4cccc(C(=O)Nc5c(F)cccc5F)c4)nn4ccccc34)n2)cc1`: the inhibition in experiment [1] was determined as 21.4%; in experiment [2] it was 10.2%; in experiment [3], 2.15%.
Take `Fc1ccc(Nc2ccnc3cc(-c4ccc(CN5CCOCC5)o4)ccc23)c(Cl)c1`: the inhibition in experiment [1] came out at 9.15%; in experiment [2] it was 8.02%; in experiment [3], 7.49%.
For `CC1(C)N=C(N)N=C(N)N1CCc1ccccc1` the same measures were 11.6%, 7.56% and 8.45%.
With `CCCCCCN1CCC(NCc2ccc(CN(C)C)cc2)CC1`, the inhibition is 0.45% in experiment [1], 2.27% in experiment [2] and -7.52% in experiment [3].
The corresponding values for `C=CCc1cccc(CN2CCC(c3cc(O)nc(-c4ccccn4)n3)CC2)c1O` are 8.38%, 10.4% and 0.24%.
Take `Nc1nccc2ccc(-c3ccc4nccn4c3)cc12`: the inhibition in experiment [1] turned out to be 3.49%; in experiment [2] it was 3.17%; in experiment [3], 4.92%.
Turning to `CN1CCN(c2ccnc3ccc(NC(=O)Cc4ccc(-c5ccncc5)c5ccccc45)cc23)CC1`, the inhibition in experiment [1] was -3.69%; in experiment [2] it was 0.37%; in experiment [3], -0.2%.
On to `Cc1cccc2c3c([nH]c12)C1(CCN(CCc2ccccc2)CC1)NC(C(=O)NCc1ccccc1)C3` (configuration not stated), for which the inhibition amounted to 4.58% in experiment [1], 5.51% in experiment [2] and 0.71% in experiment [3].
As for `N#Cc1ccc(CN2CCC(Oc3ccc(NC(=O)c4cccs4)cc3Cl)CC2)cc1`, the values for the inhibition in experiment [1], in experiment [2] and in experiment [3] were 5%, 10.5% and 8.03%, respectively.
For `Cc1cc(CN2CCC(N3CC(c4ccccc4)(c4ccccc4)OC3=O)C2)ccc1O` (configuration not stated) the same measures were 4.14%, 3.7% and 8.06%.
With `Cc1ccc(-c2ccn(Cc3cccc(OCc4ccccc4)c3)n2)cn1.Cc1ccc(-c2ccnn2Cc2cccc(OCc3ccccc3)c2)cn1`, the figures for the inhibition in experiment [1], in experiment [2] and in experiment [3] were 2.15%, 1.4% and -0.57%, respectively.
Consider `c1ccc(CN2CCc3cc4nccc(N5CCNCC5)c4cc32)cc1`, for which the figures for the inhibition in experiment [1], in experiment [2] and in experiment [3] were -3.94%, -1.76% and 0.88%, respectively.
